Our source for the binding signal values is paper PMC8384837, “Expanding the binding specificity for RNA recognition by a PUF domain”.

Common to all, as to test: yeast three-hybrid, YBZ-1, SC-Leu-His + 0.5 mM 3-AT, 4 days
Common to all, as to details: tags: N-Gal4 AD-HA kept; label: inside an RPR1-promoter hybrid RNA with tandem MS2 sites; ssRNA

One assay has as its target PUM1 PUF domain R4-NNV (Homo sapiens, UniProt Q14671 828-1176, H972N;Q975V). The essentials: (§1)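 The interaction score is the log change in variant frequency from input to selection. Scores were computed in log2 with a pseudocount of 1 for absent variants, using Illumina sequencing of PCR-amplified repeat regions. The input came from four days on SC-Leu and the selection from four days on SC-Leu-His + 0.5 mM 3-AT. The cells were strain YBZ-1 (LexA–MS2 coat fusion, HIS3 reporter) co-expressing Pumilio-1 PUF domain libraries and matching RNA elements from a centromeric plasmid.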

For another assay, the target named is PUM1 PUF domain R4-PYC (Homo sapiens, UniProt Q14671 828-1176, N971P;H972Y;Q975C). The essentials: as §1
Sequence of PUM1 PUF domain R4-PYC (Q14671 828-1176 N971P/H972Y/Q975C): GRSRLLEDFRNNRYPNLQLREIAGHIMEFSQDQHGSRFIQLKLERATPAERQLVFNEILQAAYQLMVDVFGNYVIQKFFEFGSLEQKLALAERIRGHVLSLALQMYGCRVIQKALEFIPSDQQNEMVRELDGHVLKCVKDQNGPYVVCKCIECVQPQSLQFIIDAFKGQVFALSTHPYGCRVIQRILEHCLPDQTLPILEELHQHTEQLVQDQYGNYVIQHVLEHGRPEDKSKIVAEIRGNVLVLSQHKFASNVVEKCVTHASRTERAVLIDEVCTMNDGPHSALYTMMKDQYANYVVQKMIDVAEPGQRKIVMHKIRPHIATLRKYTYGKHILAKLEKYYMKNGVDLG
For another assay, the target named is PUM1 PUF domain R4-VPG (Homo sapiens, UniProt Q14671 828-1176, N971V;H972P;Q975G). In a few lines: as §1
Sequence of PUM1 PUF domain R4-VPG (Q14671 828-1176 N971V/H972P/Q975G): as the sequence (Q14671 828-1176 N971P/H972Y/Q975C) above, with P144V, Y145P, C148G counted along it
A further assay addresses PUM1 PUF domain R4-GRC (Homo sapiens, UniProt Q14671 828-1176, N971G;H972R;Q975C). The essentials: as §1
The next assay has as its target PUM1 PUF domain R8-KHT (Homo sapiens, UniProt Q14671 828-1176, N1122K;Y1123H;Q1126T). In a few lines: as §1
A further assay concerns the target PUM1 PUF domain R8-GHK (Homo sapiens, UniProt Q14671 828-1176, N1122G;Y1123H;Q1126K). In a few lines: as §1
The target of a further assay is PUM1 PUF domain R8-RWS (Homo sapiens, UniProt Q14671 828-1176, N1122R;Y1123W;Q1126S). The essentials:
as §1

The target of a further assay is PUM1 PUF domain R3-GPC (Homo sapiens, UniProt Q14671 828-1176, C935G;R936P;Q939C). The essentials:
as §1

The target of a further assay is PUM1 PUF domain R3-DWR (Homo sapiens, UniProt Q14671 828-1176, C935D;R936W;Q939R). The essentials:
as §1

The next assay addresses PUM1 PUF domain R5-RSD (Homo sapiens, UniProt Q14671 828-1176, C1007R;R1008S;Q1011D). The essentials:
as §1

Another assay deals with PUM1 PUF domain R5-RQH (Homo sapiens, UniProt Q14671 828-1176, C1007R;R1008Q;Q1011H). In a few lines:
as §1

In another assay the target is PUM1 PUF domain R5-LNL (Homo sapiens, UniProt Q14671 828-1176, C1007L;R1008N;Q1011L). In a few lines:
as §1

The next assay deals with PUM1 PUF domain R5-THV (Homo sapiens, UniProt Q14671 828-1176, C1007T;R1008H;Q1011V). In a few lines:
as §1

A further assay addresses PUM1 PUF domain R4-GPM (Homo sapiens, UniProt Q14671 828-1176, N971G;H972P;Q975M). In a few lines:
as §1

A further assay addresses PUM1 PUF domain R5-IYH (Homo sapiens, UniProt Q14671 828-1176, C1007I;R1008Y;Q1011H). In a few lines: as §1
The target of a further assay is PUM1 PUF domain R3-THF (Homo sapiens, UniProt Q14671 828-1176, C935T;R936H;Q939F). The essentials: as §1
Sequence of PUM1 PUF domain R3-THF (Q14671 828-1176 C935T/R936H/Q939F): as the sequence (Q14671 828-1176 N971P/H972Y/Q975C) above, with C108T, R109H, Q112F, P144N, Y145H, C148Q counted along it
Another assay concerns the target PUM1 PUF domain R5-SGT (Homo sapiens, UniProt Q14671 828-1176, C1007S;R1008G;Q1011T). The essentials:
as §1

A further assay concerns the target PUM1 PUF domain R3-IWT (Homo sapiens, UniProt Q14671 828-1176, C935I;R936W;Q939T). In a few lines:
as §1

A further assay addresses PUM1 PUF domain R3-ARD (Homo sapiens, UniProt Q14671 828-1176, C935A;Q939D). In a few lines: as §1
The target of the next assay is PUM1 PUF domain R3-FRL (Homo sapiens, UniProt Q14671 828-1176, C935F;Q939L). In a few lines: as §1
Sequence of PUM1 PUF domain R3-FRL (Q14671 828-1176 C935F/Q939L): as the sequence (Q14671 828-1176 N971P/H972Y/Q975C) above, with C108F, Q112L, P144N, Y145H, C148Q counted along it

Sequence of PUM1 PUF domain R3-DWR (Q14671 828-1176 C935D/R936W/Q939R): as the sequence (Q14671 828-1176 N971P/H972Y/Q975C) above, with C108D, R109W, Q112R, P144N, Y145H, C148Q counted along it
Sequence of PUM1 PUF domain R4-NNV (Q14671 828-1176 H972N/Q975V): as the sequence (Q14671 828-1176 N971P/H972Y/Q975C) above, with P144N, Y145N, C148V counted along it
Sequence of PUM1 PUF domain R4-GRC (Q14671 828-1176 N971G/H972R/Q975C): as the sequence (Q14671 828-1176 N971P/H972Y/Q975C) above, with P144G, Y145R counted along it
Sequence of PUM1 PUF domain R5-RSD (Q14671 828-1176 C1007R/R1008S/Q1011D): as the sequence (Q14671 828-1176 N971P/H972Y/Q975C) above, with P144N, Y145H, C148Q, C180R, R181S, Q184D counted along it
Sequence of PUM1 PUF domain R3-GPC (Q14671 828-1176 C935G/R936P/Q939C): as the sequence (Q14671 828-1176 N971P/H972Y/Q975C) above, with C108G, R109P, Q112C, P144N, Y145H, C148Q counted along it
Sequence of PUM1 PUF domain R8-RWS (Q14671 828-1176 N1122R/Y1123W/Q1126S): as the sequence (Q14671 828-1176 N971P/H972Y/Q975C) above, with P144N, Y145H, C148Q, N295R, Y296W, Q299S counted along it
Sequence of PUM1 PUF domain R5-SGT (Q14671 828-1176 C1007S/R1008G/Q1011T): as the sequence (Q14671 828-1176 N971P/H972Y/Q975C) above, with P144N, Y145H, C148Q, C180S, R181G, Q184T counted along it
Sequence of PUM1 PUF domain R8-KHT (Q14671 828-1176 N1122K/Y1123H/Q1126T): as the sequence (Q14671 828-1176 N971P/H972Y/Q975C) above, with P144N, Y145H, C148Q, N295K, Y296H, Q299T counted along it
Sequence of PUM1 PUF domain R5-THV (Q14671 828-1176 C1007T/R1008H/Q1011V): as the sequence (Q14671 828-1176 N971P/H972Y/Q975C) above, with P144N, Y145H, C148Q, C180T, R181H, Q184V counted along it
Sequence of PUM1 PUF domain R3-ARD (Q14671 828-1176 C935A/Q939D): as the sequence (Q14671 828-1176 N971P/H972Y/Q975C) above, with C108A, Q112D, P144N, Y145H, C148Q counted along it
Sequence of PUM1 PUF domain R5-RQH (Q14671 828-1176 C1007R/R1008Q/Q1011H): as the sequence (Q14671 828-1176 N971P/H972Y/Q975C) above, with P144N, Y145H, C148Q, C180R, R181Q, Q184H counted along it
Sequence of PUM1 PUF domain R8-GHK (Q14671 828-1176 N1122G/Y1123H/Q1126K): as the sequence (Q14671 828-1176 N971P/H972Y/Q975C) above, with P144N, Y145H, C148Q, N295G, Y296H, Q299K counted along it
Sequence of PUM1 PUF domain R4-GPM (Q14671 828-1176 N971G/H972P/Q975M): as the sequence (Q14671 828-1176 N971P/H972Y/Q975C) above, with P144G, Y145P, C148M counted along it
Sequence of PUM1 PUF domain R3-IWT (Q14671 828-1176 C935I/R936W/Q939T): as the sequence (Q14671 828-1176 N971P/H972Y/Q975C) above, with C108I, R109W, Q112T, P144N, Y145H, C148Q counted along it
Sequence of PUM1 PUF domain R5-IYH (Q14671 828-1176 C1007I/R1008Y/Q1011H): as the sequence (Q14671 828-1176 N971P/H972Y/Q975C) above, with P144N, Y145H, C148Q, C180I, R181Y, Q184H counted along it
Sequence of PUM1 PUF domain R5-LNL (Q14671 828-1176 C1007L/R1008N/Q1011L): as the sequence (Q14671 828-1176 N971P/H972Y/Q975C) above, with P144N, Y145H, C148Q, C180L, R181N, Q184L counted along it

For “GGCUAGAACUAGUGGAUCCCCCGGCGCCCGGCGGCUCGAGCCCGGGUAAGUGUACAUAGUCUGCAUGCCGCCGGGCGCCAUGCCUGCAGGUCGACUCUAGAAAACAUG”, the binding signal was 2.48 log2 enrichment (interaction score) with PUM1 PUF domain R4-NNV, 6.68 log2 enrichment (interaction score) with PUM1 PUF domain R4-PYC, 2.82 log2 enrichment (interaction score) in the assay with PUM1 PUF domain R4-VPG and 0.93 log2 enrichment (interaction score) with PUM1 PUF domain R4-GRC.

Take “GGCUAGAACUAGUGGAUCCCCCGGCGCCCGGCGGCUCGAGCCCGGGUAAGCGUAAAUAGUCUGCAUGCCGCCGGGCGCCAUGCCUGCAGGUCGACUCUAGAAAACAUG”: the binding signal with PUM1 PUF domain R8-KHT is 4.89 log2 enrichment (interaction score); with PUM1 PUF domain R8-GHK, 2.58 log2 enrichment (interaction score); with PUM1 PUF domain R8-RWS, 5.59 log2 enrichment (interaction score).

As to “GGCUAGAACUAGUGGAUCCCCCGGCGCCCGGCGGCUCGAGCCCGGGUAAGUGUAAUUAGUCUGCAUGCCGCCGGGCGCCAUGCCUGCAGGUCGACUCUAGAAAACAUG”, the binding signal with PUM1 PUF domain R3-GPC was 2.82 log2 enrichment (interaction score); with PUM1 PUF domain R3-DWR, 3.53 log2 enrichment (interaction score).

In the case of “GGCUAGAACUAGUGGAUCCCCCGGCGCCCGGCGGCUCGAGCCCGGGUAAGUGUCAAUAGUCUGCAUGCCGCCGGGCGCCAUGCCUGCAGGUCGACUCUAGAAAACAUG”, the binding signal is 2.74 log2 enrichment (interaction score) with PUM1 PUF domain R5-RSD and 3.64 log2 enrichment (interaction score) with PUM1 PUF domain R5-RQH.

With “GGCUAGAACUAGUGGAUCCCCCGGCGCCCGGCGGCUCGAGCCCGGGUAAGUGUAUAUAGUCUGCAUGCCGCCGGGCGCCAUGCCUGCAGGUCGACUCUAGAAAACAUG”, the binding signal in the assay with PUM1 PUF domain R4-NNV was 3.42 log2 enrichment (interaction score); in the assay with PUM1 PUF domain R4-PYC, 7.49 log2 enrichment (interaction score); with PUM1 PUF domain R4-VPG, 2.52 log2 enrichment (interaction score); with PUM1 PUF domain R4-GRC, 2.46 log2 enrichment (interaction score).

As for “GGCUAGAACUAGUGGAUCCCCCGGCGCCCGGCGGCUCGAGCCCGGGUAAGUGUUAAUAGUCUGCAUGCCGCCGGGCGCCAUGCCUGCAGGUCGACUCUAGAAAACAUG”, the binding signal in the assay with PUM1 PUF domain R5-LNL is 3.35 log2 enrichment (interaction score); with PUM1 PUF domain R5-RSD, 2.65 log2 enrichment (interaction score); with PUM1 PUF domain R5-THV, 3.33 log2 enrichment (interaction score).

Regarding “GGCUAGAACUAGUGGAUCCCCCGGCGCCCGGCGGCUCGAGCCCGGGUAAGUGUAAAUAGUCUGCAUGCCGCCGGGCGCCAUGCCUGCAGGUCGACUCUAGAAAACAUG”, the binding signal was 2.57 log2 enrichment (interaction score) with PUM1 PUF domain R3-GPC; 2.8 log2 enrichment (interaction score) with PUM1 PUF domain R4-GPM; 4.47 log2 enrichment (interaction score) in the assay with PUM1 PUF domain R5-IYH; 0.88 log2 enrichment (interaction score) with PUM1 PUF domain R3-DWR; 4.8 log2 enrichment (interaction score) with PUM1 PUF domain R8-RWS; 3.81 log2 enrichment (interaction score) in the assay with PUM1 PUF domain R3-THF. Further, the binding signal in the assay with PUM1 PUF domain R4-NNV was 1.31 log2 enrichment (interaction score); with PUM1 PUF domain R4-PYC, 7.66 log2 enrichment (interaction score); with PUM1 PUF domain R4-VPG, 3.14 log2 enrichment (interaction score); with PUM1 PUF domain R4-GRC, 4.62 log2 enrichment (interaction score).

Take “GGCUAGAACUAGUGGAUCCCCCGGCGCCCGGCGGCUCGAGCCCGGGUAAGUGUGAAUAGUCUGCAUGCCGCCGGGCGCCAUGCCUGCAGGUCGACUCUAGAAAACAUG”: the binding signal with PUM1 PUF domain R5-SGT is 2.85 log2 enrichment (interaction score).

Turning to “GGCUAGAACUAGUGGAUCCCCCGGCGCCCGGCGGCUCGAGCCCGGGUAAGUGUAAGUAGUCUGCAUGCCGCCGGGCGCCAUGCCUGCAGGUCGACUCUAGAAAACAUG”, the binding signal with PUM1 PUF domain R3-IWT was 3.1 log2 enrichment (interaction score); with PUM1 PUF domain R3-ARD it was 4.51 log2 enrichment (interaction score); in the assay with PUM1 PUF domain R3-DWR, 1.12 log2 enrichment (interaction score); with PUM1 PUF domain R3-FRL it was 4.24 log2 enrichment (interaction score).
